Broadly, the inhibition is the change of the read-out against control, counted positive when it falls.

Activity calls are given as the source filed them. How the calls were made is not given here.

Pantothenate synthetase (Mycobacterium tuberculosis (strain ATCC 25618 / H37Rv)), sequence (P9WIL5 whole entry, looked up): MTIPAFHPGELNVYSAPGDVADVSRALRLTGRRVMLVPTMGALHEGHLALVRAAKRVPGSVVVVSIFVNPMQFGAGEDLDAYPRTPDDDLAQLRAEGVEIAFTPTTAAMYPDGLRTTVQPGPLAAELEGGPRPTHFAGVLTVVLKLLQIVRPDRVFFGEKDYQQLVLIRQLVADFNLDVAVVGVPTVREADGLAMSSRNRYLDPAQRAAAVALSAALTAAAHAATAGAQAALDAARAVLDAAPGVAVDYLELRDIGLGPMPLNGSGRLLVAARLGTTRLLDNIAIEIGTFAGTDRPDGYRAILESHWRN

This assay has as its target Pantothenate synthetase (Mycobacterium tuberculosis (strain ATCC 25618 / H37Rv)) (UniProt P9WIL5). The assay can be described thus: Recombinant Mtb pantothenate synthetase (PanC) inhibitors, coupled enzyme, confirmatory (AID 375).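 Further: 0% = full reaction with vehicle and 100% = no enzyme background.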 Particulars: coupled enzyme assay; at 10 µM, stronger effect = higher value.
In the case of `CCN(C#N)c1nc(NC(C)C)nc(NC(C)C)n1`, the inhibition is 5% (inactive).
In the case of `CCCCS(=O)(=O)NC1=NCN(C2CCN(Cc3ccccc3)CC2)CN1` it was 5% (inactive); in that of `CCOC(=O)c1nnn(CC(=O)Nc2cccc(F)c2)c1C(=O)OCC`, 3% (inactive).
Then `CCOc1ccc(CCN2C(=O)C3C4C=CC(C4)C3C2=O)cc1OCC` (stereo not drawn), with 3% (inactive); and `COc1cc2c(cc1NC(=O)CN1CCN(S(=O)(=O)c3ccc(F)cc3)CC1)oc1ccccc12`, with 0% (inactive).
In the case of `C=CCn1c(=O)c2ccccc2n2c(SCC(=O)Nc3cc(C)on3)nnc12` it was 0% (inactive); in that of `COc1ccc(NC(=O)CN2CCN(CC(=O)Nc3cc(OC)cc(OC)c3)CC2)cc1`, 8% (inactive); in that of `Nn1c(SCC(=O)Nc2ccccc2)nnc1-c1cccnc1`, 0% (inactive).
Turning to `CCOC(=O)CSC1=Nc2ccccc2C2=NC(CC(=O)NCc3ccc(OC)cc3)C(=O)N12` (stereo not drawn), the inhibition was 2% (inactive).
In the case of `CN1CCN(C2=Nc3ccccc3Oc3ccc(Cl)cc32)CC1` it was 4% (inactive); in that of `O=C(c1nc2n(n1)C(c1ccc(Cl)cc1)C=C(c1ccccc1)N2)N1CCOCC1` (stereo not drawn), 0% (inactive).
In the case of `O=C(O)c1cc(O)c2c(c1)C(=O)c1cccc(O)c1C2=O` it was 9% (inactive).
Then `COC(=O)C1CCN(C(=O)c2sc3nc(-c4ccc(F)cc4)cn3c2C)CC1`, with 0% (inactive); and `COc1ccc(N(CC(=O)Nc2ccc(F)c(Cl)c2)S(=O)(=O)c2c(C)noc2C)cc1`, with 11% (inactive).
In the case of `COc1ccccc1N(CC(=O)Nc1cccnc1)S(C)(=O)=O`, the inhibition is 5% (inactive).
In the case of `CCOC(=O)Cc1nnc(NC(=O)c2ncn[nH]2)s1` it was 0% (inactive); in that of `Nc1ncnc2oc(-c3ccco3)c(-c3ccco3)c12`, 2% (inactive); in that of `O=C(CN1CCC(c2nc3ccccc3s2)CC1)NCc1cccs1`, 3% (inactive).
Then `C/C(CC(O)(/C=N/O)c1ccccc1)=N\O` (stereo not drawn), with 1% (inactive).
Then `CCOC(=O)C1CCN(C(c2cc3cc(C)cc(C)c3[nH]c2=O)c2nnnn2C2CCCCC2)CC1` (stereo not drawn), with 0% (inactive); and `CCCCP(=O)(CCCC)Cc1ccccc1O`, with 0% (inactive); and `COc1ccc(C(=O)N2CCOCC2)cc1Br`, with 6% (inactive).
Consider `Cc1cc(=O)oc2cc(Oc3ncccn3)ccc12`, for which the inhibition is 6% (inactive).
